This is an account of results in ChEMBL document CHEMBL3988442, “University of Dundee, Small-Polar-MMV Screening Library” (2021).

The whole screen tested about 66,000 compounds, of which about 960 (1.5%) showed an effect of 50% or more. This is one part of a sample in which strong results are shown more often than they occur.

In the experiment the test system is Trypanosoma brucei. In words: Trypanosoma brucei 72 hour study. Format: functional, organism-based. Further details: scale not given: in the data most compounds retested in dose-response had high values.

Turning to `OC[C@@H]1CCCN1c1nccc(-c2c[nH]nc2-c2ccncc2)n1`, the “Percent Effect” value (30.3 µM, […]) came out at 21.87%.

With `OC[C@H]1CCCN1c1nccc(-c2cncnc2C2CCCCC2)n1`, for the setting “30.3 µM, […]”, the “Percent Effect” value is -14.29%.

As for `OC[C@H]1CCCN1c1nccc(-c2c[nH]nc2C2CCCCC2)n1`, the “Percent Effect” value (30.3 µM, […]) is given as 98.96%.

For `CCc1noc(C(C)N(C)CC(=O)Nc2ccc(Br)cc2C)n1` (stereo not given), for the setting “30 µM, 30.03 µM”, the “Percent Effect” value is reported as -22.21%.

For the molecule `COc1ncccc1CN1C[C@@H]2COC[C@]2(COCC(=O)N(C)C)C1.O=C(O)C(F)(F)F.O=C(O)C(F)(F)F`, the “Percent Effect” value (30 µM, 30.03 µM) is given as -7.446%.

With `Clc1ccccc1C1(c2ccnc(C3CC3)n2)CCNCC1`, the “Percent Effect” value (30 µM, 30.03 µM) was -58.64%.

Take `Clc1ccccc1C1(c2ccnc(CC3CC3)n2)CCNCC1`: under “30 µM, 30.03 µM”, the “Percent Effect” value is listed as 25.18%.

As for `Clc1ccccc1C1(c2ccnc(-c3ncccn3)n2)CCNCC1`, the “Percent Effect” value (30 µM, 30.03 µM) came to 30.19%.

As to `CC(C)(C)c1nccc(C2(c3ccccc3Cl)CCNCC2)n1`, the “Percent Effect” value (30 µM, 30.03 µM) was 98.68%.

For the molecule `CC(C)c1nccc(C2(c3ccccc3Cl)CCNCC2)n1`, the “Percent Effect” value (30 µM, 30.03 µM) is given as -6.514%.

As for `Clc1ccccc1C1(c2ccnc(C3CCCC3)n2)CCNCC1`, the “Percent Effect” value (30 µM, 30.03 µM) is reported as 101.7%.

For `CC1(C)CC(N(Cc2ccccc2)Cc2ncc[nH]2)CC(C)(C)N1.O=C(O)CC(O)(CC(=O)O)C(=O)O`, where the note is “30.3 µM, […]”, the “Percent Effect” value worked out at 10.45%.

For the molecule `CCN1CCN(C)C2(CCN(Cc3ccsc3)CC2)C1=O.O=C(O)C(F)(F)F.O=C(O)C(F)(F)F`, the “Percent Effect” value (30.3 µM, […]) was -66.4%.

Regarding `O=C(O)C(F)(F)F.O=C1COC2(CCN(Cc3ccoc3)CC2)CN1`, the “Percent Effect” value (30 µM, 30.03 µM) is -33.82%.

In the case of `O=C(O)C(F)(F)F.O=C(c1cnccn1)N1CCCC2(CCN(c3ncccn3)C2)C1` (stereo not given), the “Percent Effect” value (30 µM, 30.03 µM) is -0.826%.

Take `CC(=O)N1CCN(S(=O)(=O)c2ccc(C)c(F)c2)CC1`: the “Percent Effect” value (30 µM, 30.03 µM) is 0.5413%.

Take `c1ccc2c(c1)CCN(c1nc(N3CCOCC3)c3nn[nH]c3n1)C2`: for the setting “30.3 µM, […]”, the “Percent Effect” value is listed as -17%.

Take `Cc1nc(CO[C@@H]2CN(Cc3ccsc3)[C@@H]3COC[C@@H]32)cs1.O=C(O)C(F)(F)F`: the “Percent Effect” value (30 µM, 30.03 µM) was -15.95%.

In the case of `CC(C)COCCC(=O)NCc1cn2cc(Br)ccc2n1`, for the setting “30 µM, 30.03 µM”, the “Percent Effect” value is recorded as -7.155%.

On to `CCOCCCC(=O)NCc1cn2cc(Br)ccc2n1`, for which the “Percent Effect” value (30 µM, 30.03 µM) is given as 54.92%.

For the molecule `CCOCCOC(C)C(=O)NCc1cn2cc(Br)ccc2n1` (stereo not given), the “Percent Effect” value (30 µM, 30.03 µM) was determined as 14.67%.

On to `OC1(CNCCN2CCCc3ccccc32)CCNC1` (stereo not given), for which the “Percent Effect” value (30.3 µM, […]) turned out to be 6.012%.

`OC1(CNCCCN2CCc3ccccc32)CCNC1` (stereo not given): the “Percent Effect” value (30.3 µM, […]) amounted to 99.09%.

`OC1(CNCCCN2CCCc3ccccc32)CNCCOC1` (stereo not given): the “Percent Effect” value (30.3 µM, […]) was 12.14%.

Regarding `Cl.O=C(CCn1c(C(F)(F)F)cc2cccnc21)N1CCOCC1`, the “Percent Effect” value (30.3 µM, […]) is -52.3%.

In the case of `CN(CCOc1cccc(F)c1)Cc1nc2c(cnn2C)c(=O)[nH]1`, the “Percent Effect” value (30.3 µM, […]) was -16.26%.

Take `Cc1cc(O)c(OCC(=O)/N=c2\[nH]c(C)c(C)s2)cn1`: the “Percent Effect” value (30 µM, 30.03 µM) is recorded as -31.23%.

With `Cc1cccc(NC(=O)c2csc(NCC(C)C)n2)n1`, for the setting “30 µM, 30.03 µM”, the “Percent Effect” value is -6.262%.

As for `Cc1cnc(NC(=O)c2csc(NCC(C)C)n2)s1`, the “Percent Effect” value (30 µM, 30.03 µM) is listed as 4.824%.

`Cc1cs/c(=N/C(=O)c2csc(NCC(C)C)n2)[nH]1`: the “Percent Effect” value (30 µM, 30.03 µM) stood at 86.34%.

For `CC(C)CNc1nc(C(=O)/N=c2\[nH]nc(C(C)(C)C)s2)cs1`, for the setting “30 µM, 30.03 µM”, the “Percent Effect” value is reported as -9.789%.

Turning to `Cc1[nH]/c(=N\C(=O)c2csc(NCC(C)C)n2)sc1C`, for the setting “30 µM, 30.03 µM”, the “Percent Effect” value came to 99.84%.

`O=C(O)C(F)(F)F.O=C(c1cscn1)N1CC[C@@H]2[C@@H]1CCN2C1CCOCC1`: where the note is “30.3 µM, […]”, the “Percent Effect” value is given as -53.41%.

For `O=C(O)C(F)(F)F.O=C(c1ccccn1)N1CCc2ncc(Cn3cccn3)n2CC1`, the “Percent Effect” value (30.3 µM, […]) is -7.142%.

Turning to `Cc1ccc(S(=O)(=O)N2C[C@H]3C[C@H](NC(=O)c4cnn(C)c4)[C@H]3C2)cc1`, the “Percent Effect” value (30.3 µM, […]) is on record as -2.175%.

`COc1c(CNCc2cccc(Cn3ccnc3C)c2)c(C)nn1C.Cl`: the “Percent Effect” value is given as -2.374% (30.3 µM, […]) and -46.4% (10 mM, 10 mM as filed; unlikely as a test dose).

For `CC(C)c1nc2c(n1C)CCN(Cc1nc(-c3ccsc3)no1)C2`, for the setting “30 µM, 30.03 µM”, the “Percent Effect” value is recorded as 59.36%.

`CC(C)c1nc2c(n1C)CCN(Cc1nc(-c3ccoc3)no1)C2`: for the setting “30.3 µM, […]”, the “Percent Effect” value was -0.2084%.

With `Cn1c(C2CC2)nc2c1CCN(Cc1nc(-c3ccsc3)no1)C2`, the “Percent Effect” value (30.3 µM, […]) is reported as -7.992%.

For `COc1ccc(CN(C)[C@@H]2COC[C@H]2c2ccc(F)cc2)c(OC)c1.O=C(O)CC(O)(CC(=O)O)C(=O)O`, under “30.3 µM, […]”, the “Percent Effect” value came to 4.622%.

Regarding `Br.CCOc1ccc(N(CC(=O)c2ccccc2)C2=NCCCCC2)cc1`, the “Percent Effect” value (30 µM, 30.03 µM) amounted to 25.81%.

Regarding `COc1ccccc1CN1C[C@@H]2CN(C(C)=O)CCO[C@@H]2C1.O=C(O)C(F)(F)F`, under “30.3 µM, […]”, the “Percent Effect” value was -77.53%.

Consider `CN(Cc1nc(N2CCCC2)ncc1-c1ccncc1)C(=O)C(C)(C)C.Cl`, for which, for the setting “30.3 µM, […]”, the “Percent Effect” value is reported as 34.69%.

In the case of `Cc1ccc(OC2(C(=O)N(C)Cc3ccoc3)CCNCC2)cc1`, the “Percent Effect” value (30.3 µM, […]) is given as 91.09%.

On to `O=C(N[C@@H]1CCCNC1)C1(Oc2ccc(Cl)cc2)CCNCC1`, for which, where the note is “30 µM, 30.03 µM”, the “Percent Effect” value is reported as -80.08%.

In the case of `CN(C)C(=O)C1(Oc2ccc(Cl)cc2)CCNCC1`, for the setting “30.3 µM, […]”, the “Percent Effect” value is recorded as -28.66%.

With `Cc1ccc(OC2(C(=O)NC(C)Cc3ccncc3)CCNCC2)cc1` (stereo not given), the “Percent Effect” value (30 µM, 30.03 µM) is reported as -4.697%.

As to `CN(Cc1ccncn1)C(=O)C1(Oc2ccc(Cl)cc2)CCNCC1`, where the note is “30.3 µM, […]”, the “Percent Effect” value is listed as -35.89%.

Take `CN(Cc1ccoc1)C(=O)C1(Oc2ccc(Cl)cc2)CCNCC1`: the “Percent Effect” value (30.3 µM, […]) came to 99.82%.
